Test results reported in ChEMBL document CHEMBL4513216, “Probing the Open Global Health Chemical Diversity Library for Multistage-Active Starting Points for Next-Generation Antimalarials” (ACS Infect Dis, 2020).
The whole screen tested about 69,000 compounds, of which about 8,600 (12%) showed an effect of 50% or more. What follows is part of a selection rich in strong results, with near analogues and random picks from the rest.

Each compound was assayed on Plasmodium berghei (assay: Screen against P. berghei liver stage (PbLuc), transformed with Luciferase, at 10uM). Conditions: tested at 10 uM.
Format: functional, HepG2
In the case of `Cc1cccc(C(=O)NCc2ccc(N3CCCCC3)nc2)n1`, the INHIBITION is reported as 8.48%.
Compound `CCOC1CCC2(CCN(C(=O)c3csnn3)CC2)c2ccccc21` (centres undefined) has an INHIBITION of 56.4%.
In the case of `COCc1nc(CNc2cccc(-c3csc(C)n3)c2)cs1`, the INHIBITION is reported as 18.9%.
Compound `COc1ccc(CC(=O)N2CCCCC2Cn2cc(C)cn2)cc1F` (centres undefined) has an INHIBITION of -2.19%.
For `CCOc1cc(CNc2cc(-c3nc(C)no3)ccn2)ccc1OC`, the INHIBITION was 1.84%.
Compound `O=C(Cn1c(=O)n(Cc2ccco2)c2ncccc21)NC1CCCC1` has an INHIBITION of 48.6%.
`CC(=O)c1ccc(C(=O)N2C[C@H]3CC[C@@H](C2)N(Cc2ccccc2)C3)s1` was tested, and the INHIBITION was -52.1%.
`CN1CCC2(COCc3cnc(N4CCOCC4)nc32)C1` (centres undefined) showed an INHIBITION of 51.3%.
`COCCN(C)C[C@@H]1CN(C(=O)c2ccc(C)c(Cl)c2)C[C@@H]1CO` gave an INHIBITION of 13.1%.
`Cc1c(C2CC(=O)Nc3c2cnn3C(C)C)cnn1C` (centres undefined) gave an INHIBITION of 24.7%.
Work on `CN(C)Cc1cnc2n1CCN(C(=O)Cc1ccsc1)CC2` yielded an INHIBITION of 11.3%.
`Cc1nc(N)cc(NCc2csc(N(C)C)n2)n1` showed an INHIBITION of -84.1%.
For `O=C(c1cccnc1)N1CCN(CC2CC2)c2ncccc2C1`, the INHIBITION was -18.4%.
`CCN(CC)C(=O)c1ccc(-c2ccsc2)nc1C` gave an INHIBITION of -6.53%.
With `CCOCCNC(=O)c1cnc(Sc2nccn2C)c(Cl)c1` the INHIBITION was 50.8%.
Compound `CC(C)n1nc(O)c2c1NC(=O)CSC2c1cnn(C)c1` (centres undefined) has an INHIBITION of 9.36%.
`COC(=O)CNC(=O)c1cc(-c2ccccc2)nc2ncnn12` was tested, and the INHIBITION was 28.2%.
`COc1ccc(-c2noc(C(N)CCSC)n2)cc1OC` (centres undefined) gave an INHIBITION of 46.6%.
With `Cn1ncc2c1CCCC2NCc1cnc(-c2ccccc2)nc1` (centres undefined) the INHIBITION was 33%.
In the case of `CC(C)(C)c1cc(NC(=O)CN2CCn3c(nnc3C3CC3)C2)on1`, the INHIBITION is reported as -3.8%.
With `CN(C)C(C(=O)Nc1nccs1)c1c(F)cccc1Cl` (centres undefined) the INHIBITION was 50.8%.
`OC1CCN(CCCNc2nccc(C3CCCC3)n2)CC1` showed an INHIBITION of 31.4%.
`CC(C)C1=NOC2(CCN(S(C)(=O)=O)CC2)C1` showed an INHIBITION of -35.4%.
Compound `COc1c(CNC2CCc3c(Cl)cccc32)c(C)nn1C` (centres undefined) has an INHIBITION of 36.3%.
With `CCc1nc(CN2CCN(C(=O)c3csnn3)CC2)cs1` the INHIBITION was 10.2%.
For `Cc1cnn(C2CCCN(C(=O)c3ccc(C(N)=O)cn3)C2)c1` (centres undefined), the INHIBITION was 44.3%.
With `COc1cc(N2CCN(Cc3ccsc3)C(CCO)C2)nc(N)n1` (centres undefined) the INHIBITION was 23.3%.
`COCC1CN(C(=O)Cc2ccccn2)Cc2cn(CC3CC3)nc21` (centres undefined) was tested, and the INHIBITION was -26%.
For `CS(=O)(=O)NCCCN1CCCC1c1ccccc1` (centres undefined), the INHIBITION was 9.25%.
For `O=C1[C@H]2CN(c3ncccn3)C[C@H]2CN1Cc1ccncc1`, the INHIBITION was 4.71%.
With `CCc1nnsc1C(=O)N1CCCC(n2nc(C)nc2C)C1` (centres undefined) the INHIBITION was -10.75%.
For `Cn1nccc1C(=O)N1CCC(c2nnsc2S(C)(=O)=O)CC1`, the INHIBITION was 30.95%.
`COc1cccc(N2CCN(Cc3cccc(CCN)c3)CC2=O)c1` showed an INHIBITION of 35.1%.
`Cc1nnc(N2CC[C@H](OCC3CC3)[C@@H](Cc3ccccc3)C2)s1` gave an INHIBITION of 41.4%.
`CN(Cc1ccncc1)C1COC2(CCN(Cc3ccccn3)CC2)C1` (centres undefined) showed an INHIBITION of 52%.
In the case of `O=C(O)[C@]12CCCN(Cc3ccccc3)C[C@H]1CN(c1ncccn1)C2`, the INHIBITION is reported as 2.01%.
`O=C(NCC1(O)CCOCC1)c1ccc(F)cc1` showed an INHIBITION of 54.8%.
Compound `CCN(C)CC1CCN(C(=O)Nc2ccc(C)cc2)C1` (centres undefined) has an INHIBITION of -45.4%.
In the case of `Cc1nccn1-c1nccnc1C1CCN(Cc2ccc(F)cc2)CC1`, the INHIBITION is reported as 71.1%.
`Cc1cc(C)c(NC(=O)Nc2cnn(CC(O)CN(C)C)c2)c(C)c1` (centres undefined) gave an INHIBITION of 35.4%.
`CC(C)c1ccc(CNC(C)c2ccc(S(=O)(=O)N(C)C)cc2)cc1` (centres undefined) was tested, and the INHIBITION was 52.3%.
`CN(C)S(=O)(=O)c1ccc(-c2nc(C#N)c(NC(C)(C)C)o2)o1` gave an INHIBITION of 16%.
With `CC(C)C[C@H](NC(=O)NC1CCS(=O)(=O)C1)C(=O)NCc1cccnc1` (some centres undefined) the INHIBITION was 44.9%.
With `Cc1cnn(CC2CCCN2Cc2nc(N)c3ccccc3n2)c1` (centres undefined) the INHIBITION was 31.2%.
`CCc1ccc2nc(C)cc(C(=O)N[C@@H]3C[C@@H](CO)N(C)C3)c2c1` showed an INHIBITION of 22.1%.
With `CCc1cnc(CCNC(C)CC(=O)Nc2cccc(C)c2C)s1` (centres undefined) the INHIBITION was 15.6%.
With `CC(C)N1CCC(Nc2ccn(CCC#N)n2)C1=O` (centres undefined) the INHIBITION was 63.3%.
`c1ncc2c(n1)CN(Cc1nc(-c3ccoc3)no1)CC2` showed an INHIBITION of -21.87%.
`O=S(=O)(c1cccs1)N1CCCC(c2nccs2)C1` (centres undefined) showed an INHIBITION of -27.4%.
Compound `CCn1cc(S(=O)(=O)N2CCN(S(=O)(=O)c3ccc(Br)s3)CC2)c(C)n1` has an INHIBITION of 24.2%.
`O=C(c1cnccn1)N1CCC(F)(F)C2(CCN(c3ccccn3)C2)C1` (centres undefined) showed an INHIBITION of 12.1%.
Compound `CCC1CCCCN1Cc1nc2c(cnn2C)c(=O)[nH]1` (centres undefined) has an INHIBITION of 25.1%.
`O=C(NC1CC1)C1=CC2(CCN(CC3CC3)CC2)c2ccccc21` showed an INHIBITION of 37.1%.
Compound `O=C(N1CCCC1)N1CCO[C@H]2[C@@H](Oc3ccccn3)CC[C@@H]21` has an INHIBITION of 35.3%.
Compound `CN1C[C@H]2CC[C@@H](CC1=O)N2C(=O)c1ccc(-c2ccccc2)[nH]c1=O` has an INHIBITION of -45%.
For `Cn1ccnc1CN1CCCC(CO)(CCc2ccccc2)C1` (centres undefined), the INHIBITION was 16.6%.
Compound `CCN1CCN(CCCNC(=O)c2cc3ccc(C)cc3nc2C)CC1` has an INHIBITION of 37.2%.
`CCCn1nc2c(cc1=O)CN(Cc1ccccn1)CC2` showed an INHIBITION of 58.3%.
`Cc1cccc(CN2CCc3ncnc(-c4ccsc4)c3CC2)n1` gave an INHIBITION of 53.2%.
`CCNC(=O)[C@@H]1C[C@@H](NC(=O)c2ccc(C)cc2O)CN1CCCSC` showed an INHIBITION of 15.9%.
With `c1cncc(OC[C@@H]2CCC[C@@]23CN(Cc2nccs2)CCO3)c1` the INHIBITION was 66%.
`C[C@@H]1CN(C(=O)Cc2ccsc2)C[C@]12CCN(CCN(C)C)C2=O` gave an INHIBITION of 26%.
Compound `Cc1cnn(CCNCC(O)c2ccc(F)c(F)c2)c1` (centres undefined) has an INHIBITION of 7.21%.
`Cc1cc(N2CCCC(c3n[nH]c4ncccc34)C2)ncn1` (centres undefined) was tested, and the INHIBITION was 26.3%.
